Compound activity as filed in PubChem.
ERa SRC1 pot: ER-alpha (human) coactivator binding potentiation | 86,000 tested, 1.3% active | TR-FRET ERalpha-LBD/SRC-Cy5 coactivator binding, 2 h; 100 = basal binding, no effect | coactivator binding (% of control), % at 25.6 µM; in the data active means activity above about 200%;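 further: binding measured in presence of low estradiol as agonist stimulus; 0% = peptide alone without receptor and 100% = receptor with peptide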
ERa coact inh: ER-alpha (human) coactivator binding inhibition; TR-FRET ER-alpha LBD / SRC-1 peptide, estradiol-bound; inhibition, % at 25.6 µM; 86,000 tested, 1.7% active; AID 629; in the data active means inhibition above about 50%;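 further: 0% = receptor plus peptide control and 100% = peptide only without receptor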
ERb SRC1 inh: blocks coactivator binding to human estrogen receptor beta. AID 633. TR-FRET ER-beta LBD / SRC1-Cy5 peptide binding; receptor agonist-loaded with 1 µM estradiol. inhibition, % at 25.6 µM. Q92731. 86,000 tested, 1.3% active;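 active means compounds whose percent inhibition of the receptor-coactivator binding signal exceeds about 50% in the single-dose screen, limit read from the data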;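 further: 0% = receptor plus peptide wells without compound and 100% = peptide-only wells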
Mac1 fbg inh: blocks human CD11b/CD18 adhesion to fibrinogen | P05107+P11215 | K562 CD11b/CD18 adhesion to fibrinogen, ATPlite luminescence; Mn2+ added to activate the integrin | inhibition, % at 10 µM | 93,000 tested, 0.54% active;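 active means primary inhibition of 50% or more at 10 µM, then 40% or more on retest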
Target sequence (P05107 whole entry, looked up, other chains not shown): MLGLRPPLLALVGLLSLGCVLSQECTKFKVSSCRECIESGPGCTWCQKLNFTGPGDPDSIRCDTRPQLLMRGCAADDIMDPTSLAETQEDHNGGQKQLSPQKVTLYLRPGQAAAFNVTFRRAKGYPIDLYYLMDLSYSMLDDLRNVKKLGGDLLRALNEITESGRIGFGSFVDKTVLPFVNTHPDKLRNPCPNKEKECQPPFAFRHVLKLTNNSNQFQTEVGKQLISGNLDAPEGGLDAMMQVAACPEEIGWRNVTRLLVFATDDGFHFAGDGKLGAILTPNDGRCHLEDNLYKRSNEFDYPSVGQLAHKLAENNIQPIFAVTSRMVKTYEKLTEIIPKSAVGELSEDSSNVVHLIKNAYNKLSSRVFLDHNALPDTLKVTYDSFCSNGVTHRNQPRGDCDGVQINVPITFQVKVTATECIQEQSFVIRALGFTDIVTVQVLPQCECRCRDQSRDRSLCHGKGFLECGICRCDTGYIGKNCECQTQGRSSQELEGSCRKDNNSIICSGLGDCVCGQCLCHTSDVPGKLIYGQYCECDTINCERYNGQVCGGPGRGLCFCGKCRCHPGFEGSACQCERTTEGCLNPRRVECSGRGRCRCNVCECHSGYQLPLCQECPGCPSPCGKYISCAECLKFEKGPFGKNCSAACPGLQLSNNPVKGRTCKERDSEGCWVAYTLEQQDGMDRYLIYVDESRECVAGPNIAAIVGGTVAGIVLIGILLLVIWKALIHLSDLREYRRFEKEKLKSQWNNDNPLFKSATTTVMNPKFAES
CD11b adhes enh: increases human CD11b/CD18 adhesion to fibrinogen. 93,000 tested, 0.07% active. AID 1499. activation, % at 10 µM. P05107+P11215. K562 CD11b/CD18 adhesion to fibrinogen, ATPlite luminescence;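 active means 10 µM primary screen giving 50% or more activity, confirmed by 40% or more on retest at that dose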
FAK inh: FAK (human) kinase inhibition; biochemical FAK kinase activity assay; inhibition, %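 (tested at 7 µM)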; 97,000 tested, 0.84% active;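 further: 0% = DMSO and 100% = reference compound high control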
FAK inh conf: FAK (human) inhibition confirmed. shares compounds with FAK inh. FAK kinase biochemical inhibition assay. inhibition, % at 7 µM. 750 tested, 28% active
An asterisk follows results filed as active; . = not tested or not shown; [ ] = dose if it differs, or a comment. Sampled rows, rich in hits. Any-hit rate of the full collection: about 3.5%. Unless noted, no stated cut-off is given here; in the data, active means inhibition above about 19%; inactive means the rest.

SMILES	ERa SRC1 pot	ERa coact inh	ERb SRC1 inh	Mac1 fbg inh	CD11b adhes enh	FAK inh	FAK inh conf
N#Cc1cc2ccc(N3CCOCC3)cc2cc1C#N	119	2	0	-6	6	23*	0
COc1ccc(C(=O)Nc2ccc(N3CCCC3)cc2)cc1	24	84*[fluorescence artefact?]	41	6	67	32*	13
COC(=O)c1[nH]c2ccc(C)cc2c1NC(=O)CN1CCCc2ccccc21	73	77*[fluorescence artefact?]	54*	-34	108	20*	22*
CCOc1cccc(=O)c2c(C)n(C)c(C)c12	78	8	12	23	2	0	.
O=C(NCc1ccco1)c1cccn2c(=O)c3cc4ccccc4cc3nc12	138	61*[fluorescence artefact?]	48	-12	48	37*	17
CCn1cc(/C=N/N=C2\CCC3C4CCc5cc(O)ccc5C4CC[C@]23C)c(C)n1 (stereo not given in full)	.	.	.	6	2	1	.
CC(=O)Nc1ccc(S(=O)(=O)N(c2cccnc2)S(=O)(=O)c2ccc(NC(C)=O)cc2)cc1	97	0	10	.	.	-1	.
O=C(C[n+]1cc(-c2ccccc2)n2c1CCC2)OCc1ccccc1	.	.	.	10	1	.	.
O=C1C(Nc2ccccc2)=C(N2CCCCC2)C(=O)c2ccccc21	.	.	.	.	.	23*	4
Cc1ccc(NC(=O)c2ccc(OC(=O)CCN3C(=O)c4ccccc4C3=O)cc2)cc1	372*[fluorescence artefact?]	21	12	8	36	20*	11
OC(COc1ccc(C2C=CCC2)cc1)CN1CCCCC1 (stereo not given)	263*[fluorescence artefact?]	37	63*[fluorescence artefact?]	10	26	22*	8
Cc1n[nH]c(C)c1CCCOc1ccccc1	95	-3	-12	13	-6	50*	3
CCC(C)n1c(NC(=O)c2ccccc2)c(C#N)c2nc3ccccc3nc21 (stereo not given)	77	1	0	.	.	25*	-3
O=c1[nH]c2ccc(Cl)cc2c(-c2ccccc2)c1CN1CCOCC1	87	0	0	-2	0	3	.
Cc1cccc(N2CSC3=C(C#N)C(c4ccc(C)o4)CC(=O)N3C2)c1 (stereo not given)	60	83*	68*[fluorescence artefact?]	-20	110	24*	9
Cc1cc(=O)[nH]c(SCC(=O)Nc2ccc(C(=O)O)cc2)n1	94	-6	-5	2	-3	2	.
O=C(Nc1cccc(NC(=O)c2ccc(Br)o2)n1)c1ccc(Br)o1	258*[fluorescence artefact?]	30	22	-3	72	26*	12
O=C(Nc1ccc(-n2nncc2-c2ccco2)cc1)c1cc2ccccc2oc1=O	186	69*	65*[fluorescence artefact?]	-7	168*	82*	78*
CS(=O)(=O)N1CCN(c2ccc(NC(=O)C(c3ccccc3)c3ccccc3)cc2)CC1	90	-14	-28	.	.	0	.
O=c1c2c([nH]c3ccccc13)CCCC2	98	4	-6	3	-3	1	.
Oc1ccc(Br)cc1/C=N/n1cnc2ccccc21	.	.	.	10	0	19*	6
CN(C)c1ccc(-c2nn3c(-c4ccncc4)nnc3s2)cc1	107	15	13	.	.	.	.
COCCNC(=O)c1c(N)n(CCCn2ccnc2)c2nc3ccccc3nc12	175	13	20	-5	-4	24*	-1
Cc1ccc2cc3cc(C(=O)NCc4ccc5c(c4)OCO5)oc3nc2c1	125	51*[fluorescence artefact?]	35	-11	64	28*	20*
Cc1sc2ncnc(N(C)Cc3cccs3)c2c1C	128	-5	-15	34	0	1	.
SMILES	ERa SRC1 pot	ERa coact inh	ERb SRC1 inh	Mac1 fbg inh	CD11b adhes enh	FAK inh	FAK inh conf
Cc1ccc(NC(=O)CCCN2C(=O)/C(=C/C=C/c3ccccc3)SC2=S)cc1	.	.	.	11	17	.	.
CN(CC(=O)Nc1ccncc1)S(=O)(=O)c1ccc(Br)cc1	83	2	-5	-4	-3	0	.
CCC(=O)Nc1ccc(S(=O)(=O)Nc2cc(C)on2)cc1	.	.	.	-2	3	34*	0
O=C(NCCO)c1cccc(Nc2nc(-c3ccccc3)c3cc(Cl)ccc3n2)c1	.	.	.	.	.	33*	1
O=C(c1cccs1)[C@@H]1[C@@H]2C(=O)N(Cc3ccc4c(c3)OCO4)C(=O)[C@@H]2C2c3ccccc3C=CN21 (stereo not given in full)	.	.	.	-8	2	20*	9
O=C(CSc1nn(-c2ccc(Cl)cc2)c(=S)s1)N1CCN(C(=O)c2ccco2)CC1	117	-4	-7	17	3	.	.
CCOc1c(Br)cc(C2NS(=O)(=O)N=C3CCCCCN32)cc1OC (stereo not given)	118	-5	-3	-5	-3	47*	0
CCOC(=O)N1CCC(NC(=O)c2cccc3c2C(=O)N(c2ccc(OC)cc2)C3)CC1	57	72*[fluorescence artefact?]	52*	-12	63	44*	11
CCOC(=O)c1cnn(-c2ncnc3sc4c(c23)CCC4)c1N	112	5	12	-7	-2	26*	17
Cc1oc2c(c1C(=O)c1ccc(Cl)cc1)C(=O)C(=O)c1ccccc1-2	.	.	.	-9	-5	16	.
COc1ccc(C(=O)OCCN2C(=O)c3ccccc3C2=O)cc1	.	.	.	-1	7	-1	.
CN1C(=O)NC2C1N(S(C)(=O)=O)CCN2S(C)(=O)=O (stereo not given)	102	2	4	-3	1	0	.
CCCCOc1ccc(C(C)NC(=O)CCS(=O)(=O)Cc2ccccc2Cl)cc1 (stereo not given)	.	.	.	-2	8	.	.
Cc1ccccc1-n1c(SC(C)C(N)=O)nnc1-c1cccnc1 (stereo not given)	117	-12	-5	-8	-4	8	.
Cc1ccc(Cn2c(SCC(C)C)nc3c2c(=O)[nH]c(=O)n3C)cc1	.	.	.	5	-2	-5	.
O=C(OCC(=O)N1CCN(C(=O)c2ccco2)CC1)c1cc(-c2ccco2)nc2ccccc12	29	92*[fluorescence artefact?]	89*	6	1	69*	17
COc1ccc(C2OC(=O)CC2C(=O)NC2CCCCCC2)cc1OC (stereo not given)	105	-8	-1	4	-5	21*	2
COC(=O)c1c(NC(=O)Cc2cccs2)sc2c1CCCC2	57	90*[fluorescence artefact?]	74*	9	8	21*	8
Cc1ccc(-n2cc3c(=O)n(C)c(=O)n(C)c3c2)cc1C	111	18	-5	-10	-1	8	.
CC(O)(CS(=O)(=O)Cc1ccccc1Cl)C(=O)Nc1cccc(C(F)(F)F)c1 (stereo not given)	.	.	.	.	.	-3	.
COc1cc(/C=N/Nc2ncc(C(F)(F)F)cc2Cl)cc(OC)c1OC	.	.	.	-14	3	.	.
CCC(=O)N1CC23C=CC(CC2CC12CCCCC2)O3 (stereo not given)	92	5	7	-18	-4	.	.
Cc1ccc(CSc2nnc(-c3ccc4c(c3)OCO4)o2)cc1	132	3	0	-10	-3	1	.
O=C(Nc1ccccc1C(=O)NCc1ccc(Cl)cc1)c1ccco1	166	34	3	-1	2	27*	2
